The values that follow come from PubChem BioAssay.

Several values for one entry are separate records, joined by “and”; a condition that tells them apart may be missing. Equal entries are not always repeated. Records with an inconclusive call do not appear. For some assays here: Entries with a potency or affinity are not part of this list. Activity calls are given as the source filed them.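 Rule for the calls, unless noted: active = compounds whose cell count with miR-34 switched on is under 0.7 times the count with it off; inactive = the rest.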

Assay [1] in a line: polyglutamine-triggered caspase-3 activation inhibitors, cell-based (AID 1583). The settings on record: polyglutamine-induced caspase-3 activation, cell assay; stronger effect = higher value;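 tested at 10 µM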.
Assay [2] can be described thus: suppressors of polyQ aggregation in yeast, 75Q-TubU reporter (AID 1593). Conditions: Yeast 75Q polyglutamine aggregation reporter.
A short description of assay [3]: rescue of polyQ-huntingtin neuronal dysfunction in worms, whole organism, C. elegans mechanosensory neurons, N-terminal huntingtin (AID 1599). Conditions: touch response, stronger effect = higher value.
Assay [4] is described as follows: inhibitors of mitochondrial cytochrome c release, biochemical, purified mitochondria (AID 1603).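 Note: mouse liver mitochondria challenged with calcium chloride; signal normalized to the plate average as 100%.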 The settings on record: stronger effect = lower value.
A short description of assay [5]: inhibitors of polyQ protein aggregation (AID 1604). The settings on record: polyglutamine-induced protein aggregation inhibition assay; stronger effect = higher value; tested at 2.5 µM.
Assay [6] is described as follows: enhancers of glutamate uptake in motor neurons, MN-1 cell line (AID 1612).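 Note: tested at 1 µM final; 0% = mean of DMSO vehicle wells on each plate; positive means more glutamate uptake than control and negative means less.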 The settings on record: MN-1 motor neuron cells, stronger effect = higher value.
Assay [7] is described as follows: reducers of polyQ inclusions in PC12 cells, cell-based, NGF-treated PC12, GFPQ80 (AID 1614).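 Note: lower means fewer inclusions and 0 means no inclusions at all.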 The settings on record: PC12 NGF-treated GFP-polyQ80 inclusion reduction.
The nature of assay [8]: suppressors of polyglutamine aggregation in yeast, 75Q-TubH (AID 1616). The settings on record: S. cerevisiae 75Q-TubH polyglutamine aggregation suppression; stronger effect = higher value.
A short description of assay [9]: sensitizers of A549 cells to miR-34 induction, primary screen, imaging, A549 dox-inducible miR-34, nuclei and caspase counts (AID 1347080). The settings on record: A549 miR-34 inducible, Hoechst nuclei count, 48 h.
The nature of assay [10]: viability rescue of complex I mutant cybrids, primary screen, cell-based, galactose medium, ATP luminescence (AID 1645843;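 active = z-score of at least 1.8 in each of two replicates, scored against plate mean and spread of sample wells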;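 note: positive z means more ATP and so rescue of galactose-driven cybrid death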). The settings on record: complex I mutant cybrid cells, 72 h, stronger effect = higher value.
The nature of assay [11]: hESC survival regulators, cell-based (AID 493140; call rule not given here;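 note: cells exposed to compounds for four days before counting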). Conditions: human embryonic stem cell survival screen; stronger effect = higher value.
Assay [12] in a line: liver-stage malaria parasite growth inhibition, primary screen, cell-based, HepG2, luciferase luminescence, HepG2 viability (AID 624349; in the data active = parasite load remaining mostly below about 12%, no sharp cut-off; inactive = mostly above about 10%;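 note: 100% = mean of DMSO negative control wells on the same plate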). Conditions: P. berghei liver stage in HepG2, luciferase luminescence, concentration not given here; parasite load remaining: stronger effect = lower value; viability: measured here: HepG2 viability without parasites.
Assay [13] has as its target NAD(+) hydrolase SARM1 (Homo sapiens) (UniProt Q6SZW1). Kind of assay: SARM1 TIR NADase inhibitors, cell lysate, NAD-Glo luminescence (AID 1508614;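 active = compound whose remaining NAD level is above about 45 nM, limit read from the data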;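 note: higher remaining NAD means stronger inhibition of SARM1 NADase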). The settings on record: SAM-TIR HEK293T lysate NADase, at 1 µM, stronger effect = higher value.
In assay [14] the target is Mitogen-activated protein kinase 7 (Homo sapiens) (UniProt Q13164). As to the kind of experiment: ERK5 transactivation activators in reporter cells, primary screen, cell-based, HTS (AID 1508626;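 active = luciferase signal above three times the same-plate solvent-only control wells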;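 note: luciferase driven by Gal4-ERK5 fusion binding five Gal4 sites before minimal TATA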). Conditions: HeLa Gal4-ERK5 transactivation, 18 h, at 5 µM, stronger effect = higher value.
Assay [15] in a line: protection against mutant huntingtin cytotoxicity, PC12 cells, LDH release (AID 1610). The settings on record: PC12 mutant huntingtin toxicity, final LDH at 4 uM, stronger effect = lower value. A general note: Release of lactate dehydrogenase indicates damage to the cell membrane.
Assay [16] has as its system Hepatitis C virus NS3 helicase. Kind of assay: HCV NS3 helicase inhibitors, primary screen, biochemical, fluorescence polarization, LOPAC1280 library (AID 687035; in the data active = inhibition above about 37%). The settings on record: Purified HCV NS3 helicase, Cy5-dT15 ssDNA binding fluorescence polarization; stronger effect = higher value; concentration not given here.
A short description of assay [17]: Cy5 fluorescence quenching or enhancement artefacts, artefact control for HCV NS3 helicase inhibitor project, biochemical, LOPAC1280 (AID 687037; call rule not given here). The settings on record: Cy5-DNA-NS3h complex fluorescence interference counterscreen. In general terms: Counterscreens check selectivity or assay interference.
Assay [18] in a line: survival rescue of mitochondrial mutant cells in low glucose, primary screen, MELAS cybrids, Rieske KO mouse fibroblasts, CellTiter-Glo (AID 1508586;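 active = mean z-score across replicates of 1.96 or higher in either the MELAS or the Rieske mutant cell line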;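 note: z relative to plate mean and SD of compound and empty wells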). In general terms: Cellular ATP, detected with luciferase, serves as a proxy for viable cell number.
Where [19] appears, read: stronger effect = lower value, cell number ratio, induced over uninduced.
The mark [20] stands for this setting: measured here: relative caspase fold change +Dox/-Dox.
[21] abbreviates: measured here: total cells with miR-34 induction, stronger effect = lower value.
Where [22] appears, read: measured here: total cells without miR-34 induction.

Broadly, the inhibition is the drop in the measured response relative to a control, in per cent. A word on the viability: it is a read-out of living cells in per cent, often relative to untreated cells.

Chain of Mitogen-activated protein kinase 7 (Homo sapiens) (Q13164 whole entry, looked up, the tested form may be a part): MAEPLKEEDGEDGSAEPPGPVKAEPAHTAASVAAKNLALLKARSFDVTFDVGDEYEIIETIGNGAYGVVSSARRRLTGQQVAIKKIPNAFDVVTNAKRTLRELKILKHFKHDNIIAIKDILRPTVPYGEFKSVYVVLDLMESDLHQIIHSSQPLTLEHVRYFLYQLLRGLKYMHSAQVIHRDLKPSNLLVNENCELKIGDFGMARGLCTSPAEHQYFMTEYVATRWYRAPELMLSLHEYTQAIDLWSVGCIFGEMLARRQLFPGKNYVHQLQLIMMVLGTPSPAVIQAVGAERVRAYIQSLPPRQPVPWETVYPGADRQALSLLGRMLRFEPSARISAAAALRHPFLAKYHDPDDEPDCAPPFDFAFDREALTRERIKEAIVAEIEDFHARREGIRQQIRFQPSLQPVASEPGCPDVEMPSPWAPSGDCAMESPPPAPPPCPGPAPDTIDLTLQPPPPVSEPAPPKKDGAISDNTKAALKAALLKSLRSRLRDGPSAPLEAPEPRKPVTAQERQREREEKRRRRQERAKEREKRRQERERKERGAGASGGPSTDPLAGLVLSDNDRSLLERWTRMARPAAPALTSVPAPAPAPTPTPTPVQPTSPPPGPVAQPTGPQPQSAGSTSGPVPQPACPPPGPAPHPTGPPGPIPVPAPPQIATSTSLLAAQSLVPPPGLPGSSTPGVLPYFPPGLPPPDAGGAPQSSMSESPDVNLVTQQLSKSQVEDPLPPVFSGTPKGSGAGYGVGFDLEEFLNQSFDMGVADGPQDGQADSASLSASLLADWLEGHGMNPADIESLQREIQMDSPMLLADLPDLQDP
Chain of NAD(+) hydrolase SARM1 (Homo sapiens) (Q6SZW1 whole entry, looked up, the tested form may be a part): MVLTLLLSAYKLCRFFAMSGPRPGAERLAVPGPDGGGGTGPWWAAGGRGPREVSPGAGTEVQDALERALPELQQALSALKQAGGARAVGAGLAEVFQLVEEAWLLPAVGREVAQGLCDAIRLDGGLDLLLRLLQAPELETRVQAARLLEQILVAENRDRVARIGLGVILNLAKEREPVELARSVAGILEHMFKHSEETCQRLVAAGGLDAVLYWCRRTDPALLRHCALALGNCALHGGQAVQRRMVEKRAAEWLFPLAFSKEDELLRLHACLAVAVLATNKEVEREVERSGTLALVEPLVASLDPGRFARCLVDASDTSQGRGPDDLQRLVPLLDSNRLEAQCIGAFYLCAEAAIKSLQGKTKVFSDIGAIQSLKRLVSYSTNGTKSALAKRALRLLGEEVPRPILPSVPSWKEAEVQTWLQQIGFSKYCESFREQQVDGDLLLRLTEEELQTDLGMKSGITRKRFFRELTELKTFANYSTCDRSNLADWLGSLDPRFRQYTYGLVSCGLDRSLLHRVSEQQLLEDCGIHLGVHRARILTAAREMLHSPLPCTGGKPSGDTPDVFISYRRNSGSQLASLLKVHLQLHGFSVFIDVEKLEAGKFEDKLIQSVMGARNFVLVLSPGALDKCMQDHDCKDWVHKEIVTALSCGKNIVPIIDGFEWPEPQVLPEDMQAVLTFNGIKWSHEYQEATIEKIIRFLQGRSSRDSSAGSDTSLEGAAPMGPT

Consider `CN=C(N)NCCCC(N)C(=O)O` (stereo not given), for which the inhibition in assay [1] was 9.27%. Also, the score in [2] came out at 2.21. For the same compound, the rescue above control in assay [3] was -4.19. For the same compound, the cytochrome c release ratio in [4] amounted to 0.94. Moreover, the inhibition of aggregation in assay [5] was -4.76%. The glutamate uptake change in assay [6] stood at 3.17%. In assay [7], this compound returned an inclusion score of 2. This compound also yielded an aggregation suppression score in [8] of 1.06. The fold change was 0.944 (inactive) in assay [9] (setting [19]) and 1.42 in assay [9] (setting [20]). Further, the cell count in [9] (setting [21]) was found to be 9430; in assay [9] (setting [22]), 9990. In addition, the z-score in [10] was 1.06 (inactive).
On to `Cn1nnnc1SCC1=C(C(=O)O)N2C(=O)[C@@H](NC(=O)[C@H](O)c3ccccc3)[C@H]2SC1`, for which, in assay [11], the survival is 7.33 (inactive). Besides, the parasite load remaining in assay [12] is 73.2% (inactive). This compound also gave a viability in [12] of 97.6%. Further, the fold change in [9] (setting [19]) was 0.871 (inactive); in assay [9] (setting [20]), 1.18. Further, the cell count was found to be 9300 in assay [9] (setting [21]) and 10700 in assay [9] (setting [22]). For the same compound, in assay [13], the remaining NAD was 10 nM (inactive). Besides, in [14], the luciferase signal was 36 AU (inactive).
Compound `CN1C2CC[C@H]1CC(OC(=O)C(O)c1ccccc1)C2` (stereo not given in full) registered a score in [2] of 1.13. In assay [3], the rescue above control was -4.02. In assay [6], the glutamate uptake change was -10.2%. In assay [7], this compound had an inclusion score of 2. Further, the aggregation suppression score in assay [8] came to 1.37. The fold change in [9] (setting [19]) is 0.844 (inactive); in assay [9] (setting [20]), 1.44. Further, the cell count came out at 10300 in [9] (setting [21]) and 12200 in assay [9] (setting [22]).
Turning to `CC1(C)S[C@@H]2[C@H](NC(=O)[C@@H](N)c3ccc(O)cc3)C(=O)N2[C@H]1C(=O)O`, the inhibition in assay [1] came out at 1.98%. Moreover, the score in [2] was 1.39. The compound also returned a rescue above control in assay [3] of 1.27. For the same compound, in assay [4], the cytochrome c release ratio was 1.03. Also, in assay [5], the inhibition of aggregation turned out to be 54.5%. For the same compound, in assay [6], the glutamate uptake change is 1.23%. In addition, in assay [7], the inclusion score is 2. The compound also gave an aggregation suppression score in assay [8] of 1.15. Moreover, the parasite load remaining in assay [12] is 98.1% (inactive) and 66.2% (inactive). Further, in [12], the viability was 75% and 90.3%. The fold change in assay [9] (setting [19]) was 0.918 (inactive); in [9] (setting [20]), 1.48. The figures for the cell count in assay [9] (setting [21]) and in [9] (setting [22]) were 11000 and 12000, respectively.
As to `CC(Cc1ccc(O)c(O)c1)C(C)Cc1ccc(O)c(O)c1` (stereo not given), in assay [1], the inhibition was -3.14%. This compound also came in with a score in assay [2] of 0.83. This compound registered a rescue above control in assay [3] of -2.86. Besides, the cytochrome c release ratio in assay [4] was determined as 3.11. In addition, the inhibition of aggregation in assay [5] was -17%. In assay [15], this compound had a normalised LDH release of 0.415. For the same compound, in assay [6], the glutamate uptake change is 67.2%. Moreover, the aggregation suppression score in assay [8] came out at 0.665. In addition, the fold change was 1.04 (inactive) in [9] (setting [19]) and 1.01 in assay [9] (setting [20]). Moreover, the cell count in [9] (setting [21]) turned out to be 5990; in assay [9] (setting [22]) it was 5750.
For the compound `CCc1c(C(=O)NCCc2ccc(N3CCCCC3)cc2)[nH]c2ccc(Cl)cc12`, in assay [16], the inhibition is 0% (inactive). In [17], the fluorescence ratio (interference) is 1 (inactive). Also, the figures for the fold change in assay [9] (setting [19]) and in assay [9] (setting [20]) were 0.939 (inactive) and 0.558, respectively. Moreover, the cell count in assay [9] (setting [21]) worked out at 7490; in [9] (setting [22]), 7980. Also, the z-score is 0.376 (inactive) in assay [18] (MELAS cybrid survival, CellTiter-Glo 48 h, stronger effect = higher value) and -0.206 in assay [18] (Rieske KO mouse fibroblast survival, CellTiter-Glo 72 h).
